Results published in ChEMBL document CHEMBL4513216, “Probing the Open Global Health Chemical Diversity Library for Multistage-Active Starting Points for Next-Generation Antimalarials” (ACS Infect Dis, 2020).
The campaign covered roughly 69,000 compounds. About 8,600 (12%) showed an effect of 50% or more. The entries come from a sample that favours strong results as a whole.

Test system: Plasmodium berghei
Assay: Screen against P. berghei liver stage (PbLuc), transformed with Luciferase, at 10uM
Format: functional, HepG2
Conditions: tested at 10 uM

Row | Compound | INHIBITION
1 | CC(C)CNC(=O)c1c(-n2cnnn2)sc2c1CCC2 | 14.2%
2 | COC(=O)[C@H](CC(C)C)NC(=O)c1snnc1-c1ccc(OC)cc1 | 24.1%
3 | Cc1cnn(CC2CCCN2Cc2cn3ccsc3n2)c1 (stereo not drawn) | 37.9%
4 | CNc1ncc(CN(C)C2CCN(C(C)C)CC2)cn1 | -52.2%
5 | CC(C)(C)c1noc(CCC(=O)NCC2CCS(=O)(=O)C2)n1 (stereo not drawn) | 26.4%
6 | CCS(=O)(=O)N1CCc2ccc(NC(=O)Nc3cccc(SC)c3)cc21 | 88.4%
7 | Cc1ccccc1CN1C[C@@H]2COC[C@]2(CNC(=O)C2CCC2)C1 | 43%
8 | O=C(CCCOc1ccccc1)N1CCCC(n2cncn2)C1 (stereo not drawn) | 14.133%
9 | COCCN(C)C[C@@H]1CCC[C@@H]2CN(Cc3ccc(OC)nc3)C[C@@H]21 | 20.1%
10 | Cn1nnnc1SCc1cc2c(cc1Cl)OCO2 | 25.2%
11 | O=C(CCc1ccccc1F)N1CCCC(OCc2cccnc2)C1 (stereo not drawn) | 48.8%
12 | N#Cc1ccc(CN2CCc3sccc3C2)c(F)c1 | 4.95%
13 | NC1CCN(c2nccn3c(=O)[nH]nc23)CC1 | 48.2%
14 | Cn1ccc(C(=O)NCc2ccc(N3CCOCC3)nc2)cc1=O | -29.9%
15 | COc1nn(C)cc1C(=O)NCC1(O)CCc2ccccc2C1 (stereo not drawn) | 36.5%
16 | Cc1cc(C)c2cc(CNCC3CCCO3)c3nn(C)c(=O)n3c2c1 (stereo not drawn) | 55.2%
17 | COc1cc(CNCC2CN(C3CC3)CCO2)cc(OC)c1 (stereo not drawn) | -18.3%
18 | CC(=O)c1ccc(C(=O)N2C[C@H]3CC[C@@H](C2)N(CC2CCC2)C3)s1 | -92.2%
19 | Cc1nn2c(N3CCC(O)CC3)cc(-c3ccccc3)nc2c1C | 41.8%
20 | Cn1cc(CN2CCc3c(nc(-c4ccccn4)[nH]c3=O)C2)cn1 | 26.7%
21 | O=C(c1ccsc1)N1CCCC(c2cc(C(F)(F)F)[nH]n2)C1 (stereo not drawn) | 57.2%
22 | CNC(=O)C1(N2CCC[C@H]2C(=O)NC2CCOCC2)CCOCC1 | 15.4%
23 | COCC(C)NC(=O)CN1CCCC1 (stereo not drawn) | -9.39%

Row | Compound | INHIBITION
24 | COCCN(Cc1ccco1)Cc1nc(-c2ccccc2)no1 | -10.1%
25 | COCCN1CCO[C@@H]2CN(C(=O)NCc3ccccc3)CC[C@@H]2C1 | 7.24%
26 | O=C(NCc1ccco1)[C@@H]1CCO[C@@H]2CCN(C3CCOCC3)C[C@H]21 | 11.3%
27 | COCC(=O)NCCc1ccc(Cl)s1 | 28.4%
28 | COCC(=O)NC(c1ccc(Cl)cc1)C(F)(F)F (stereo not drawn) | -21.8%
29 | CC(C)Nc1ncnc2c1CCN(C(=O)Cc1ccccn1)CC2 | 8.69%
30 | COc1ccnc(N2CCN(CC(O)CN3CCOCC3)CC2)n1 (stereo not drawn) | 4.52%
31 | CN1C(=O)C2(CCN(Cc3nccn3C)CC2)c2ccccc21 | -19.6%
32 | CCS(=O)(=O)N1CCc2nc(N3CCOCC3)nc(N(C)C)c2CC1 | 55.6%
33 | COc1ccccc1C1(CNc2nnc(C)c(C)c2C#N)CCCC1 | 97.1%
34 | CN1CCNC(Cc2ccc(-c3ccncc3)cc2)C1=O (stereo not drawn) | 22%
35 | O=C(NC1CCCN(c2ccccc2Cl)C1)c1c[nH]nn1 (stereo not drawn) | 21.1%
36 | Cc1cc2ncc(CN(C)C)c(C3CCN(C)CC3)n2n1 | 16.771%
37 | CC(CN(C)C(=O)c1cn(C)nc1-c1ccc(F)cc1F)C(=O)O (stereo not drawn) | 24.4%
38 | O=C(CCC1CCCO1)NCCN1CCCCC1 (stereo not drawn) | 52.2%
39 | CN1CCC(NC(=O)c2cc(F)cc(Cl)c2O)C1=O (stereo not drawn) | 26.5%
40 | Cc1nccn1[C@@H]1CC[C@@H](NC(=O)CCOc2ccccc2)[C@H]1O | 21.7%
41 | Cc1ncsc1C(=O)NCCN1CCCCCC1=O | 25.4%
42 | Cc1cnc(C2(C)CCN(Cc3cscn3)CC2)s1 | -6.92%
43 | O=C(Nc1cc(CCC2CCN(CCO)CC2)ccn1)c1ccccn1 | 52.8%
44 | Cc1cc(C)n(CCC(=O)N2CCC(Nc3cccnn3)CC2)n1 | -16.75%
45 | Cc1nc2c(c(NCC(c3cccnc3)N3CCOCC3)n1)CCNC2 (stereo not drawn) | 18.2%
46 | NC(=O)CNC(=O)c1ccc(CNCc2ccc(Cl)cc2Cl)cc1 | 48.9%

Row | Compound | INHIBITION
47 | CC(=O)Nc1nc(CN2CCCC2Cn2cncn2)cs1 (stereo not drawn) | 61.3%
48 | c1cc(CN2CCCCC2)cc(NCc2cc[nH]n2)c1 | 2.22%
49 | CN(CCc1ccccn1)C(=O)Cn1cc(-c2ccccc2)nn1 | 6.23%
50 | CC(C(N)=O)n1nc(-c2cccs2)cc(N)c1=O (stereo not drawn) | 17.4%
51 | CN(Cc1cnn(C)c1)CC(O)c1ccc2c(c1)OCCCO2 (stereo not drawn) | 18.8%
52 | O=C1NC(c2ccccc2)=N[C@@]12CC[C@@H]1CN(CC3CCOCC3)C[C@@H]12 | 2.74%
53 | COc1ccccc1OCc1cc(C(=O)N2CCN[C@H](C)C2)n[nH]1 | 51.8%
54 | CC1CC(=O)c2cc(C(=O)N3CCOCC3)c(=O)[nH]c2C1 (stereo not drawn) | 13.9%
55 | Cc1noc(CN2CC=C(c3c[nH]c4ncccc34)CC2)n1 | 74.7%
56 | COc1ccc(CC(=O)NC(CC(=O)O)c2ccc(F)cc2)cc1OC (stereo not drawn) | 29%
57 | CNS(=O)(=O)CC(=O)N(Cc1ccsc1)c1ccccc1 | -2.69%
58 | CCCN(C(=O)c1cccnc1)c1nc2c(s1)CCc1c-2cnn1C | 78.2%
59 | CC(C)Nc1nc(N2CCCC2)nc2c1CN(S(C)(=O)=O)CC2 | -29%
60 | CC(=O)N1CCc2c(nc(N(C)C)nc2N(C)CCCC2CCCO2)C1 (stereo not drawn) | 21.7%
61 | Cc1ccc(C2(O)CCN(C(=O)CCn3c(C)cccc3=O)CC2)nc1 | 28.7%
62 | O=C1NCCCc2[nH]c(C3CCCN(C(=O)C4CC4)C3)nc21 (stereo not drawn) | 26.8%
63 | c1cc2c(cc1C1(CNC3=NCCN3)CCCC1)OCCO2 | 27.6%
64 | CN(C)C(=O)Cc1nc(CN2CCCC2Cn2cncn2)cs1 (stereo not drawn) | 60.8%
65 | Cc1cc(N2CCC(NC(=O)C3CC3)CC2)nc(-c2ccncc2)n1 | 23.4%
66 | O=C(NCC1CC1)[C@@H]1CCO[C@@H]2CCN(Cc3ccc(F)cc3)C[C@H]21 | -10.3%
67 | Cn1cnc2c1C(COCC1CC1)CN(C(=O)Cc1ccsc1)C2 (stereo not drawn) | 11.1%
68 | c1cc(CN2CCOCC3(CCN(C4CCOCC4)C3)C2)ccn1 (stereo not drawn) | 52.2%
69 | c1nc(N2CCCCC2Cn2cncn2)c2ccsc2n1 (stereo not drawn) | 45.8%

Row | Compound | INHIBITION
70 | CN1CCN(c2ccc(Cl)cc2NC(=O)c2ccco2)CC1 | 35.1%
71 | CS(=O)(=O)NC1CC(=O)N(c2ccccc2Cl)C1 (stereo not drawn) | 28.7%
72 | CC(=O)c1c(C)nn(S(=O)(=O)c2ccc(C)c(C)c2)c1C | 4.97%
73 | CO[C@H]1CCN(Cc2nccs2)C[C@@H]1Cc1ccccc1 | 69.5%
74 | CCCC1COCCN1Cc1ccc(S(=O)(=O)NC)cc1 (stereo not drawn) | -6.39%
75 | CN(C)CCOCc1nnc2n1CCN(Cc1cccs1)CC2 | -35%
76 | CNC(=O)CN1CCC(CN(C)Cc2ccncc2Cl)CC1 | -22.1%
77 | Cc1cc(C)n(CC2CCCN2C(=O)c2cncnc2C)n1 (stereo not drawn) | -2.1%
78 | CN(C)CC1(O)CCCN(Cc2ccccc2OCC(=O)N(C)C)C1 (stereo not drawn) | 47.6%
79 | CC(C)O[C@H]1CN(Cc2cnc3c(-c4ccccc4)cnn3c2)C[C@@H]1O | 8.74%
80 | C[C@@H]1CN(CCc2ccccc2)C[C@]12CCN(CC(=O)N(C)C)C2=O | -29.5%
81 | CN(C)c1cnn(CC(=O)N2CCCCCC2)c(=O)c1 | 15.4%
82 | CN(C)Cc1cn(-c2ccccc2C(=O)NCC2CCCCN2C)cn1 (stereo not drawn) | 29.95%
83 | CC(C)c1nn(C)cc1CNCc1cccnc1N(C)C | 14.7%
84 | CC(O)CN1CCN(C(=O)c2ccc3c(c2)COC3)CC1 (stereo not drawn) | 60.5%
85 | COc1cccc(CN2CCCC2c2cncc(Nc3nncs3)n2)c1 (stereo not drawn) | -29.9%
86 | Cc1ccc(C(=O)N2CCC3(CC2)COC(COc2cccnc2)C3)o1 (stereo not drawn) | 3.69%
87 | CCOC(=O)c1n[nH]cc1-c1cncn1CCn1nc(C)c(C)c1C | 12.3%
88 | COCCCC1(C(=O)O)CCCN(C(=O)c2ccc(C(C)C)[nH]c2=O)C1 (stereo not drawn) | 30.4%
89 | CC(C)(C)NC(=O)N1CCN(Cc2cccnc2)CC1 | -2.93%
90 | O=C1NC2(Cc3ccccc31)CN(CC1CCNC1)C2 (stereo not drawn) | 46.6%
91 | O=C(C1CCOC1)N1C[C@H]2CN(Cc3ccccn3)C[C@H]2C1 (stereo partly drawn) | 33.5%
92 | CCN(Cc1ccncc1)C(=O)CCn1c(C)cc2ccccc21 | 14.9%

Row | Compound | INHIBITION
93 | O=C(Nc1ccc(-n2cccn2)cc1)N1CCC(O)C1 (stereo not drawn) | 42.3%
94 | O=c1c(Cc2ccc(Cl)cc2Cl)c(O)ccn1CC1CC1 | 86.6%
95 | Cc1nc(C(=O)N2CCN(S(C)(=O)=O)CC2)c(-c2cccc(F)c2)s1 | 17.7%
96 | CCN1C[C@@H]2[C@@H](OC)CCN(S(=O)(=O)c3ccccc3)[C@@H]2C1 | 17.6%
97 | Cc1nc(CN2CCO[C@H]3[C@@H](OCc4cccnc4)CC[C@@H]32)cs1 | 14.6%
98 | CC(C)NC(=O)[C@H]1C[C@@H]2[C@@H](C1)OCCN2Cc1ccsc1 | 16.9%
99 | Cc1cc(CN2CCCC(CNC(=O)Cn3cccn3)C2)oc1C (stereo not drawn) | 57.6%
100 | CCC(CC)NC(=O)c1ccc2nnc(C3CCN(S(C)(=O)=O)C3)n2c1 (stereo not drawn) | -1.26%
101 | Cn1nc(CNC(=O)c2ccc3c(c2)OCO3)c2c1CCOC2 | 40.8%
102 | COc1ccc(C(C)CCNC2CCN(c3ccccn3)CC2)cc1 (stereo not drawn) | 53.4%
103 | CCN(Cc1cccc2c1OCO2)C(=O)Nc1cn[nH]c1 | -16%
104 | Cc1cnc(C(=O)N2C[C@@H]3CN(CC4CCCC4)CCO[C@@H]3C2)cn1 | 13.6%
105 | CN(C)C(=O)[C@H]1CCS(=O)(=O)[C@@H]2CN(c3ncc(F)cn3)C[C@H]12 | 54.8%
106 | CN(Cc1ccccn1)C(=O)c1nn(C)c2c1CCN(CC1CC1)C2 | 48.2%
107 | CNC(=O)CCc1cc(C)nc(C2CCCCN2)n1 (stereo not drawn) | 26.3%
108 | COc1ccccc1OCc1cc(C(=O)NC[C@@H]2CCCN2)n[nH]1 | 82.9%
109 | O=C(N[C@@H]1CN(CCc2ccc(F)cc2)C[C@H]1O)c1cscn1 | 54.5%
110 | CCS(=O)(=O)N1CC[C@H]2C(=O)N(Cc3cccnc3)CCO[C@H]2C1 | -7.38%
111 | COc1ccc(-c2ccnc3nc(N4CCCCC4)[nH]c(=O)c23)cc1 | 30.8%
112 | Cc1ccc2c(c1)SCC(=O)N2CC(=O)N1CCCC1c1cc(C)on1 (stereo not drawn) | -1.45%
113 | N#Cc1cccc(NC(=O)N2CCC3(CCC(=O)N(C4CC4)C3)CC2)c1 | 19.5%
